Records with an inconclusive call do not appear. Entries that show only a call come without a potency. Calls of active or inactive are those of the source. The call rests on the fitted dose curve; in most records, active means well fitted cell-killing curve with a large enough effect in the repeat runs; inconclusive means weak or mixed curves, or effect the other way; inactive means flat fitted curve, though single readings scatter.
Tests used:
[1] = cAMP Responsive Elements (CRE) small molecule antagonists, cell-based qHTS assay: qHTS cell viability counter screen (AID 2060913); settings: CRE-bla HEK293T viability, CellTiter-Glo luminescence, 5 h; series mostly up to 92.4 µM; further: nearly all actives have a fitted effect of over 40% in size
Procedure, shortened: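 HEK293T CRE-bla, 2,000 cells/well, 18 h preincubation; cpd in DMSO + NKH477 0.25 uM final, 3 h 37 C/5% CO2; LiveBLAzer 2 h RT, then CellTiter-Glo 30 min RT, luminescence.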

[2] = cAMP Responsive Elements (CRE) small molecule agonists, cell-based qHTS assay: qHTS cell viability counter screen (AID 2060914); settings: CRE-bla HEK293T viability, CellTiter-Glo luminescence, 5 h; series mostly up to 92.4 µM;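 further: viability read after 3 h of compound exposure; nearly all actives have a fitted effect of over 50% in size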
Procedure, shortened: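 CRE-bla HEK293T cells in 10% dialyzed FBS medium were exposed to compounds for 3 h at 37C after 18 h plating. CellTiter-Glo was then added in the same wells, and luminescence was read after 30 min at room temperature.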

SMILES	Potency [1]	Potency [2]
COc1ccc(/C(C)=C/C(=O)O)c(OC)c1	inactive	inactive
CCCCCCOC(=O)CC(CC(=O)OCCCCCC)(OC(=O)CCC)C(=O)OCCCCCC	inactive	inactive
COc1ccc(Cc2cnc(N)nc2N)cc1OC	inactive	inactive
CC(C)c1cc(C(C)C)cc(C(C)C)c1	inactive	inactive
N=C(N)c1ccc(OCCCCCOc2ccc(C(=N)N)cc2)cc1	inactive	inactive
CC(C)C(=O)Nc1cccc(C(F)(F)F)c1	inactive	inactive
CCC(=O)/C=C/c1ccc(OC)cc1	inactive	inactive
CCCCCCCCS(=O)(=O)Cl	inactive	inactive
Nc1ccn(C2CO[C@H](CO)O2)c(=O)n1 (stereo partly drawn)	inactive	inactive
O=C(O)c1cc(-c2ccccc2)nc2ccccc12	inactive	inactive
CCc1cnc(C(=O)O)c(C(=O)O)c1	inactive	inactive
CC(C)c1ccccc1O	inactive	inactive
S=P(N1CC1)(N1CC1)N1CC1	inactive	inactive
CCOc1ccc2nc(S(N)(=O)=O)sc2c1	inactive	inactive
C[C@]12CCC(=O)C=C1CC[C@@H]1[C@@H]2CC[C@@]2(C)[C@H]1CC[C@]2(O)C(=O)CO	inactive	inactive
CCCCOC(=O)[C@H](C)O	inactive	inactive
CN1CCN(C2Cc3ccccc3Sc3ccc(Cl)cc32)CC1 (stereo not drawn)	inactive	inactive
CCc1cc(Cl)c(OC)c(C(=O)NC[C@@H]2CCCN2CC)c1O	inactive	inactive
CCCCN(CCCC)CCC(O)c1cc2c(Cl)cc(Cl)cc2c2cc(C(F)(F)F)ccc12 (stereo not drawn)	inactive	inactive
